Data as given in PubChem BioAssay (NCATS).
Results filed as inconclusive are left out. Activity calls are given as the source filed them. Calls follow the shape of the dose curve; as a rule, active = well fitted curve in the direction sought with a large enough effect; inconclusive = small, poorly fitted or top-dose-only effect, or another doubt; inactive = no such curve, though single readings can be large; an effect the other way counts as inactive or inconclusive.

Columns and labels:
HACAT = assay: qHTS assay to identify novel small-molecules to repurpose for Merkel cell carcinoma treatment (AID 1296009); settings: MCC and control cell lines, CellTiter-Glo viability, 72 h; at 44.8 µM (top of the series) unless noted; also: nearly all actives have a fitted effect of over 60% in size
Outline: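 72 hr, 37 degree celsius; NPC 8-pt / MIPE 11-pt dose response; compound pinned in DMSO; CellTiter-Glo, 10 min RT, luminescence; normalized to no-cell and DMSO controls.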

C33A = assay: Primary qHTS to identify gynecologic anti-cancer compounds using libraries of approved drugs and bioactive compounds (AID 1345084); settings: Gynecologic cancer cell panel viability, ATPlite luminescence, 48 h; series mostly up to 57.5 µM; also: % is scaled to controls: 0 for no effect and ±100 for the full control effect; nearly all actives have a fitted effect of over 55% in size
Outline: (§1)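 In this quantitative HTS, cell killing is estimated from loss of ATP-dependent luciferase light. Cells see five compound concentrations over a 48 h exposure.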

CAOV3 = assay: as above; settings: Gynecologic cancer cell panel viability, ATPlite luminescence, 48 h; series mostly up to 57.5 µM
Outline: as §1

CASKI = assay: as above; settings: Gynecologic cancer cell panel viability, ATPlite luminescence, 48 h; series mostly up to 57.5 µM
Outline: as §1

Es-2 = assay: as above; settings: Gynecologic cancer cell panel viability, ATPlite luminescence, 48 h; series mostly up to 57.5 µM
Outline: as §1

HeLa = assay: as above; settings: Gynecologic cancer cell panel viability, ATPlite luminescence, 48 h; series mostly up to 57.5 µM
Outline: as §1

Hek293T = assay: as above; settings: Gynecologic cancer cell panel viability, ATPlite luminescence, 48 h, control line for the selectivity index; series mostly up to 57.5 µM
Outline: as §1

JEG-3 = assay: as above; settings: Gynecologic cancer cell panel viability, ATPlite luminescence, 48 h; series mostly up to 57.5 µM
Outline: as §1

CC[C@H](NC(=O)c1c(O)c(-c2ccccc2)nc2ccccc12)c1ccccc1
inactive: outcome (HACAT) | Potency (C33A) | Potency (CAOV3) | outcome (CASKI) | Potency (Es-2) | Potency (HeLa) | Potency (Hek293T) | Potency (JEG-3)

CC(C)C[C@H](NC(=O)[C@@H]1O[C@H]1C(=O)O)C(=O)NCCCCN=C(N)N
inactive: outcome (HACAT) | Potency (C33A) | Potency (CAOV3) | outcome (CASKI) | Potency (Es-2) | Potency (HeLa) | Potency (Hek293T) | Potency (JEG-3)

CC(=O)/C=C/C1(O)C(C)CC(O[C@@H]2O[C@H](CO)[C@@H](O)[C@H](O)[C@H]2O)CC1(C)C (stereo partly specified)
inactive: outcome (HACAT) inactive [at 17.4 µM] | Potency (C33A) | Potency (CAOV3) | outcome (CASKI) | Potency (Es-2) | Potency (HeLa) | Potency (Hek293T) | Potency (JEG-3)

CC1(C)C2CC[C@]3(C)C(C(=O)C=C4[C@H]5C[C@@](C)(C(=O)O)CC[C@]5(C)CC[C@]43C)[C@@]2(C)CC[C@@H]1O (stereo partly specified)
inactive: outcome (HACAT) inactive [at 17.4 µM] | Potency (C33A) | Potency (CAOV3) | outcome (CASKI) | Potency (Es-2) | Potency (HeLa) | Potency (Hek293T) | Potency (JEG-3)

CC(O)CCc1ccc(O[C@@H]2O[C@H](CO)[C@@H](O)[C@H](O)[C@H]2O)cc1 (stereo partly specified)
inactive: outcome (HACAT) | Potency (C33A) | Potency (CAOV3) | outcome (CASKI) | Potency (Es-2) | Potency (HeLa) | Potency (Hek293T) | Potency (JEG-3)

OC[C@@]1(O)CO[C@@H](OC[C@H]2O[C@@H](Oc3ccccc3)[C@H](O)[C@@H](O)[C@@H]2O)[C@@H]1O
inactive: outcome (HACAT) | Potency (C33A) | Potency (CAOV3) | outcome (CASKI) | Potency (Es-2) | Potency (HeLa) | Potency (Hek293T) | Potency (JEG-3)

CC1=C2CC(C)(C)CC2C(O)C2=C(C1)C(=O)OC2O (stereo unspecified)
inactive: outcome (HACAT) | Potency (C33A) | Potency (CAOV3) | outcome (CASKI) | Potency (Es-2) | Potency (HeLa) | Potency (Hek293T) | Potency (JEG-3)

CC(=O)OCC1OC(OC2COC(OC3COC(OC4C(OC5C(CO)OC(OC6CCC7(C)C(CCC8(C)C7CC=C7C9CC(C)(C)CCC9(C(=O)OC9OC(CO)C(O)C(O)C9OC9OCC(OC%10OCC(O)(CO)C%10O)C(O)C9O)C(O)CC78C)C6(C)C)C(O)C5O)OCC(O)C4O)C(O)C3O)C(O)C2O)C(OC(=O)/C=C/c2ccccc2)C(O)C1OC(C)=O (stereo unspecified)
inactive: outcome (HACAT) inactive [at 4.96 µM] | activity change, negative = cytotoxicity (C33A) 6.07% [at 6.55 µM] | activity change, negative = cytotoxicity (CAOV3) -0.975% [at 6.55 µM] | activity change, negative = cytotoxicity (CASKI) 5.64% [at 6.55 µM] | activity change, negative = cytotoxicity (Es-2) -4.41% [at 6.55 µM] | activity change, negative = cytotoxicity (HeLa) 6.46% [at 6.55 µM] | activity change, negative = cytotoxicity (Hek293T) 3.2% [at 6.55 µM] | activity change, negative = cytotoxicity (JEG-3) -2.72% [at 6.55 µM]

COc1cc(C2Oc3c(OC)cc(CCCO)cc3C2CO)ccc1O (stereo unspecified)
inactive: outcome (HACAT) | Potency (C33A) | Potency (CAOV3) | outcome (CASKI) | Potency (Es-2) | Potency (HeLa) | Potency (Hek293T) | Potency (JEG-3)

C[C@@H]1O[C@@H](O[C@H]2[C@H](OC(=O)[C@]34CCC(C)(C)C[C@H]3C3=CCC5[C@@]6(C)C[C@@H](O)[C@@H](O)[C@@](C)(CO)C6[C@H](O)C[C@@]5(C)[C@]3(C)CC4)OC[C@H](O)[C@@H]2O)[C@H](O)[C@H](O)[C@H]1O[C@@H]1OC[C@@H](O)[C@H](O[C@H]2O[C@H](C)[C@@H](O)[C@H](O)[C@@H]2O)[C@H]1O (stereo partly specified)
inactive: outcome (HACAT) inactive [at 9.27 µM] | activity change, negative = cytotoxicity (C33A) -5.04% [at 11.6 µM] | activity change, negative = cytotoxicity (CAOV3) 7.19% [at 11.6 µM] | activity change, negative = cytotoxicity (CASKI) 15.8% [at 11.6 µM] | activity change, negative = cytotoxicity (Es-2) 6.09% [at 11.6 µM] | activity change, negative = cytotoxicity (HeLa) 13.1% [at 11.6 µM] | activity change, negative = cytotoxicity (Hek293T) -1.53% [at 11.6 µM] | activity change, negative = cytotoxicity (JEG-3) 3.24% [at 11.6 µM]

O=C(Nc1ccc(N2CCC(C(=O)N3CCOCC3)CC2)cc1)c1cnc(Oc2ccccc2)nc1
inactive: outcome (HACAT) | Potency (C33A) | Potency (CAOV3) | outcome (CASKI) | Potency (Es-2) | Potency (HeLa) | Potency (Hek293T) | Potency (JEG-3)

CC(=O)OCC1=C[C@@H]2OC(=O)C3=CO[C@@H](O[C@@H]4O[C@H](CO)[C@@H](O)[C@H](O)[C@H]4O)[C@H]1[C@@H]32
inactive: outcome (HACAT) inactive [at 17.4 µM] | Potency (C33A) | Potency (CAOV3) | outcome (CASKI) | Potency (Es-2) | Potency (HeLa) | Potency (Hek293T) | Potency (JEG-3)

CC1=CC(=O)CC(C)(C)C1CCC(C)O[C@@H]1O[C@H](CO)[C@@H](O)[C@H](O)[C@H]1O (stereo partly specified)
inactive: outcome (HACAT) | Potency (C33A) | Potency (CAOV3) | outcome (CASKI) | Potency (Es-2) | Potency (HeLa) | Potency (Hek293T) | Potency (JEG-3)

CC(C)CC(=O)NCCn1cc(C(=O)O)c(=O)cc1C(O)c1ccccc1 (stereo unspecified)
inactive: outcome (HACAT) | Potency (C33A) | Potency (CAOV3) | outcome (CASKI) | Potency (Es-2) | Potency (HeLa) | Potency (Hek293T) | Potency (JEG-3)

C[C@@H]1O[C@@H](O[C@@H]2[C@@H](O)[C@H](O[C@@H]3[C@@H](O)[C@@H](O)[C@H](O[C@H]4[C@H](OC(=O)[C@]56CCC(C)(C)C[C@H]5C5=CCC7[C@@]8(C)C[C@H](O)[C@H](O[C@@H]9O[C@H](C(=O)O)[C@@H](O)[C@H](O)[C@H]9O)[C@@](C)(CO)C8[C@H](O)C[C@@]7(C)[C@]5(C)C[C@H]6O)O[C@@H](CO)[C@@H]4O)O[C@H]3C)OC[C@H]2O)[C@H](O)[C@H](O)[C@H]1O (stereo partly specified)
inactive: outcome (HACAT) inactive [at 9.27 µM] | activity change, negative = cytotoxicity (C33A) 7.96% [at 6.55 µM] | activity change, negative = cytotoxicity (CAOV3) -1.08% [at 6.55 µM] | activity change, negative = cytotoxicity (CASKI) 4.5% [at 6.55 µM] | activity change, negative = cytotoxicity (Es-2) 7.92% [at 6.55 µM] | activity change, negative = cytotoxicity (HeLa) 5.7% [at 6.55 µM] | activity change, negative = cytotoxicity (Hek293T) 11.5% [at 6.55 µM] | activity change, negative = cytotoxicity (JEG-3) 3.64% [at 6.55 µM]

CC(C)[C@](O)(c1ccc2cc(OC(F)F)c(OC(F)F)cc2c1)c1cn[nH]n1
inactive: outcome (HACAT) | Potency (C33A) | Potency (CAOV3) | outcome (CASKI) | Potency (Es-2) | Potency (HeLa) | Potency (Hek293T) | Potency (JEG-3)

CSCC1OC(n2cnc3c(=O)[nH]cnc32)C(O)C1O (stereo unspecified)
inactive: outcome (HACAT) | Potency (C33A) | Potency (CAOV3) | outcome (CASKI) | Potency (Es-2) | Potency (HeLa) | Potency (Hek293T) | Potency (JEG-3)
